# Reference: PubChem BioAssay (NCI)
# Compounds without any hit were thinned out: in the full panel of roughly 83,000, 20% have a hit.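 Activity criterion: percent growth below 10, measured after cells in 96-well plates were exposed to a single compound concentration for 48 hours.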 Values without a mark were called inactive. Active and inactive are the calls of the source.
# What was measured:
# Assay in all cases: NCI-60 one-dose screen, 48 h (100 = growth as untreated, 0 = no growth, -100 = all killed)
# Conditions in all cases: 10 µM unless noted
# NCI-H23 lung = tested on: NCI-H23 lung
# NCI-H226 lung = tested on: NCI-H226 lung
# NCI-H322M lung = tested on: NCI-H322M lung
# HOP-62 NSCLC = tested on: HOP-62 NSCLC
# NCI-H460 lung = tested on: NCI-H460 lung
# HOP-92 NSCLC = tested on: HOP-92 NSCLC
# NCI-H522 lung = tested on: NCI-H522 lung
# A549/ATCC NSCLC = tested on: A549/ATCC NSCLC
# 786-0 renal = tested on: 786-0 renal
# COLO 205 colon = tested on: COLO 205 colon
# DU-145 prostate = tested on: DU-145 prostate
# K-562 leukemia = tested on: K-562 leukemia
# MALME-3M melanoma = tested on: MALME-3M melanoma
# MDA-MB-231 breast = tested on: MDA-MB-231 breast
# RXF 393 renal = tested on: RXF 393 renal
# SF-268 CNS = tested on: SF-268 CNS
# SF-295 CNS = tested on: SF-295 CNS
# SF-539 CNS = tested on: SF-539 CNS
# M14 melanoma = tested on: M14 melanoma
Compound,growth (NCI-H23 lung) [%],growth (NCI-H226 lung),growth (NCI-H322M lung) [%],growth (HOP-62 NSCLC),growth (NCI-H460 lung),growth (HOP-92 NSCLC),growth (NCI-H522 lung),growth (A549/ATCC NSCLC),growth (786-0 renal),growth (COLO 205 colon),growth (DU-145 prostate),growth (K-562 leukemia),growth (MALME-3M melanoma),growth (MDA-MB-231 breast),growth (RXF 393 renal),growth (SF-268 CNS),growth (SF-295 CNS),growth (SF-539 CNS),growth (M14 melanoma)
O=C(O)c1ccc(-n2cc(CNc3ccc(C(F)(F)F)cc3)c(-c3ccccc3)n2)cc1,91.6,104%,101,90.5%,94.3%,83.8%,94.3%,72.5%,99.1%,107%,95.9%,80.6%,91.3%,102%,99.4%,91.4%,75%,99.9%,89%
COc1ccc(/C(=N/O)c2cc(F)c(F)c(OC)c2F)cc1O,39.2,85.7%,46,21.5%,9.72% (active),50.8%,-56.7% (active),42%,45%,62.1%,16.9%,10.3%,60.7%,47.8%,16.7%,48.1%,1.83% (active),-22.8% (active),15.4%
COC(=O)CC/C(C)=N\Nc1ccc([N+](=O)[O-])cc1,95.8,76.3%,76.5,59.7%,24.8%,92.7%,38.4%,24.6%,75.4%,54%,85.5%,4.87% (active),104%,79.6%,101%,72.4%,72.4%,65.8%,20.4%
Cc1ccccc1C(=O)c1ccccc1C(=O)O,100,110%,108,106%,111%,105%,102%,103%,97.9%,115%,110%,106%,109%,115%,118%,106%,109%,105%,96.3%
CCCS(=O)(=O)c1nc(NC2CC2)cc(-c2ccc3c(ccn3C3CC(C)(C)NC(C)(C)C3)c2)n1,10,-63% (active),32.5,7.4% (active),-74.1% (active),87.6%,-64.1% (active),-61.4% (active),-87.3% (active),-48.8% (active),8.45% (active),-52.6% (active),-56.3% (active),-78.8% (active),-87.3% (active),-48.7% (active),-48.9% (active),-88.1% (active),-78.2% (active)
O=S(=O)(NCCCNc1cc(-c2cn(-c3ccccc3)nc2-c2cccc(O)c2)ccn1)c1ccc(C(F)(F)F)cc1,43.9,49.6%,49.8,50.9%,22.2%,29%,69.7%,35.1%,-8.06% (active),-57.3% (active),60.8%,3.42% (active),22.7%,4.73% (active),24.7%,44.1%,-3.81% (active),36.7%,23.5%
Cc1ccc2c(c1)ncn2-c1ncnc2c1CC(C)c1ccccc1N2C (stereo unspecified),24,54.2%,61.3,33.9%,3.26% (active),24%,-22.8% (active),23.5%,24.9%,-33.4% (active),11.8%,7.17% (active),49.3%,26.9%,72%,19.9%,13.3%,4.79% (active),19.7%
CC1Cc2c(N(C)C)ncnc2N(C)c2ccc(Cl)cc21 (stereo unspecified),50.1,85.6%,73.2,41.9%,14.5%,58%,13.4%,55.8%,31.1%,36%,52.4%,14.3%,51.4%,55%,42.6%,44.5%,3.45% (active),4.81% (active),22.2%
CCN(Cc1ccc(CN(CC)C(=O)C(Cl)(Cl)Cl)cc1)C(=O)C(Cl)(Cl)Cl,67.6,83.9%,118,98.2%,86.7%,33.1%,74%,79.2%,72.6%,95.7%,97.7%,27%,68.4%,98.2%,101%,80.5%,76.4%,101%,89.9%
O=C(Nc1cccc(Cl)c1)c1cc([N+](=O)[O-])ccc1O,25.8,68.2%,43.9,44.2%,54%,8.95% (active),-2.45% (active),66.9%,63.8%,76.7%,73.2%,27.7%,22%,38%,46.2%,65%,58.8%,32.2%,54.9%
CC(C)N(Cc1ccc(CN(C(=O)CCl)C(C)C)cc1)C(=O)CCl,19.8,-2.93% (active),94.6,-27.7% (active),35.8%,-65.4% (active),-75.6% (active),57.4%,-85.1% (active),-54.3% (active),12%,14%,-63.2% (active),-2.71% (active),45.6%,-50.7% (active),28.2%,-84% (active),1.15% (active)
Cc1ccc(S(=O)(=O)OCC(=O)Nc2ccc(C(=O)O)c(O)c2)cc1,131,126%,104,100%,103%,-60.6% (active),93.8%,101%,108%,131%,100%,70.2%,106%,97.2%,63.1%,97%,110%,96.1%,95.4%
CC/C=C\C[C@H](O)C/C=C1/C(=O)C(Cl)=C[C@@H]1C/C=C\CCCC(=O)O,70.2,89.6%,94.5,96.8%,97.7%,98.3%,-68.1% (active),100%,75.2%,47.6%,75.9%,3.74% (active),21.7%,43.5%,64.2%,55.9%,89.2%,66%,35.7%
O=[N+]([O-])c1c(S(=O)(=O)O)cc2cc(S(=O)(=O)O)ccc2c1[N+](=O)[O-],90.6,108%,92.6,109%,105%,103%,86.1%,98.9%,103%,117%,107%,95.7%,91%,99.7%,109%,99.5%,105%,98.4%,99.8%
